{"source": "PubChem BioAssay (Tox21)", "note": "Results filed as inconclusive are left out. Where a call stands in place of a potency, no number is given. Active and inactive are the calls of the source. The call rests on the fitted dose curve; in most records, active means well fitted cell-killing curve with a large enough effect in the repeat runs; inconclusive means weak or mixed curves, or effect the other way; inactive means flat fitted curve, though single readings scatter. Potency means the concentration at half of the fitted maximal effect.", "data": [{"experiment": "qHTS assay to identify small molecule antagonists of the estrogen receptor alpha (ER-alpha) signaling pathway using the BG1 cell line in the presence of 0.1 nM 17-beta-estradiol - cell viability counter screen (AID 1259241); further: nearly all actives have a fitted effect of over 40% in size", "settings": "VM7Luc4E2 (BG1) viability, CellTiter-Fluor protease, 22 h, 0.1 nM estradiol agonist added; series mostly up to 92.4 µM", "from_the_text": "National Center for Advancing Translational Sciences [NCATS]\nNIH Chemical Genomics Center [NCGC]\nU.S. Environmental Protection Agency [EPA]\nNational Institutes of Environmental Health Sciences [NIEHS]\nNational Toxicology Program [NTP]\nU.S. Food and Drug Administration [FDA]\nEstrogen receptor (ER), a member of the nuclear hormone receptor plays an important role in development, metabolic homeostasis and reproduction. Two subtypes of ER, ER-alpha and ER-beta, have similar expression patterns with some uniqueness in both types. Endocrine disrupting chemicals (EDCs) and their interactions with steroid hormone receptors like ER causes disruption of normal endocrine function. Therefore, it is important to understand the effect of environmental chemicals in ER signaling pathway. For identifying ER antagonists, VM7Luc4E2 cell line was used to screen against Tox21 compound libraries.\nVM7Luc4E2 cell line (provided by Denison MS, University of California) endogenously express full-length ER-alpha and is stably transfected with a plasmid containing four estrogen responsive elements (ERE) upstream of a luciferase reporter gene. The current screening for identification of ER-alpha inhibitors against Tox21 compound libraries used lower concentration (0.1 nM) of 17beta-Estradiol as a stimulator. The cytotoxicity of the Tox21 compound libraries against VM7Luc4E2 cell line was tested by measuring live-cell protease activity using CellTiter-Fluor assay in the same wells.\nTox21 Assay Protocol Summary:\nVM7Luc4E2 cells were cultured in phenol red free assay medium containing 10% charcoal stripped FBS for 5 days prior to the assay. The cells were dispensed at 4,000 cells/well in 4 uL of assay medium into white wall/solid-bottom 1536-well plates (Corning Life Sciences, Corning, NY) using a Multidrop Combi (ThermoFisher Scientific, Waltham, MA) dispenser. After the assay plates were incubated at 37C and 5% CO2 for 24 hr, 23 nL of compounds dissolved in DMSO, positive controls or DMSO only was transferred to the assay plates by a Pintool station (Kalypsys, San Diego, CA). The transfer of compounds was followed by the addition of 1 uL of 0.1 nM (final concentration) agonist (17beta-Estradiol)/assay medium using a Flying Reagent Dispenser (FRD, Aurora Discovery, San Diego, CA). The plates were incubated at 37C and 5% CO2 for 22 hr. For cytotoxicity assay, 1 uL of CellTiter-Fluor reagent (Promega Corporation, Madison, WI) was added to each well using the FRD and after 30 min incubation at 37C and 5% CO2, The fluorescence intensity was measured using ViewLux plate reader (PerkinElmer, Shelton, CT).", "values": [{"smiles": "C#CC(O)(C=CCl)CC", "note": "(stereo not given)", "Potency": "inactive"}, {"smiles": "c1ccc2c(c1)-c1cccc3cccc-2c13", "Potency": "inactive"}, {"smiles": "FC(Cl)(Cl)C(F)(Cl)Cl", "Potency": "inactive"}, {"smiles": "O=C([O-])c1ccccn1.O=C([O-])c1ccccn1.O=C([O-])c1ccccn1.[Cr+3]", "Potency": "inactive"}, {"smiles": "CCCBr", "Potency": "inactive"}, {"smiles": "CC(=O)OC(c1ccccc1)C(Cl)(Cl)Cl", "note": "(stereo not given)", "Potency": "inactive"}, {"smiles": "C=CCOC(=O)C(C)(C)OC(=O)c1cc(-n2c(=O)cc(C(F)(F)F)n(C)c2=O)ccc1Cl", "Potency": "inactive"}, {"smiles": "O=C(O)c1ccc(=O)[nH]c1", "Potency": "inactive"}, {"smiles": "CC1(C)[C@H](C(=O)O[C@H](C#N)c2cccc(Oc3ccccc3)c2)[C@@H]1C=C(Br)Br", "Potency": "inactive"}, {"smiles": "CN(C)c1ccc(N=O)cc1", "Potency": "61.3 µM (active)"}, {"smiles": "CON(C)C(=O)Nc1ccc(Cl)cc1", "Potency": "inactive"}, {"smiles": "O=[N+]([O-])c1cc(Cl)c(Cl)cc1Cl", "Potency": "inactive"}, {"smiles": "CCOP(=S)(S)OCC", "Potency": "inactive"}, {"smiles": "O=P(OCC(Br)CBr)(OCC(Br)CBr)OCC(Br)CBr", "note": "(stereo not given)", "Potency": "inactive"}, {"smiles": "C[C@H](N)[C@H](O)c1ccc(O)c(O)c1", "Potency": "inactive"}, {"smiles": "CCC(C)Cl", "note": "(stereo not given)", "Potency": "inactive"}, {"smiles": "CN1CC[C@]23c4c5ccc(O)c4O[C@H]2[C@@H](O)C=C[C@H]3[C@H]1C5", "Potency": "inactive"}, {"smiles": "C[C@]12CC[C@H]3[C@@H](CCC4=CC(=O)CC[C@@H]43)[C@@H]1CC[C@@H]2OC(=O)CCc1ccccc1", "Potency": "inactive"}, {"smiles": "CCC(=O)O[C@@H]1C=C2CCC3C(CCC4(C)C3CC[C@@H]4OC(=O)CC)C2CC1", "note": "(stereo not given in full)", "Potency": "inactive"}, {"smiles": "CCC1CCC(=O)O1", "note": "(stereo not given)", "Potency": "inactive"}, {"smiles": "COC(=O)Cc1ccccc1", "Potency": "inactive"}, {"smiles": "NC(=O)CF", "Potency": "inactive"}, {"smiles": "CCCC[N+]1(C)[C@@H]2CC(OC(=O)[C@H](CO)c3ccccc3)C[C@H]1[C@@H]1O[C@@H]12", "note": "(stereo not given in full)", "Potency": "inactive"}, {"smiles": "Cc1cccc(C)c1NC1=NCCCS1", "Potency": "inactive"}, {"smiles": "CCC1(C2=NCCN2)Cc2ccccc2O1", "note": "(stereo not given)", "Potency": "inactive"}, {"smiles": "CN(C1CCCCC1)C1CCCCC1", "Potency": "inactive"}, {"smiles": "O=S(=O)(c1ccccc1)c1ccccc1", "Potency": "inactive"}, {"smiles": "C=C(Cl)Cl", "Potency": "inactive"}, {"smiles": "OCC1CO1", "note": "(stereo not given)", "Potency": "inactive"}, {"smiles": "CCOC(=O)c1cncn1C(C)c1ccccc1", "note": "(stereo not given)", "Potency": "inactive"}, {"smiles": "C=CCSSCC=C", "Potency": "inactive"}, {"smiles": "C=C(C)C(=O)OCCCCOC(=O)C(=C)C", "Potency": "inactive"}, {"smiles": "Nc1ccc2c(c1)Cc1ccccc1-2", "Potency": "inactive"}, {"smiles": "CC(=O)NNc1ccccc1", "Potency": "inactive"}, {"smiles": "C=CC(C)(CCC=C(C)C)OC(=O)c1ccccc1N", "note": "(stereo not given)", "Potency": "inactive"}, {"smiles": "Cc1cnc(C2=NC(C)(C(C)C)C(=O)N2)c(C(=O)O)c1", "note": "(stereo not given)", "Potency": "inactive"}, {"smiles": "O=CC=O", "Potency": "inactive"}, {"smiles": "Nc1ccccc1C(=O)OCC(O)CO", "note": "(stereo not given)", "Potency": "inactive"}, {"smiles": "Nc1ccccc1C(=O)OCCc1ccccc1", "Potency": "inactive"}, {"smiles": "C[C@H]1O[C@H](OC2[C@@H](O)[C@@H](O)C(O)[C@H](O)[C@H]2O)[C@@H](N)C[C@@H]1N=C(N)C(=O)O", "note": "(stereo not given in full)", "Potency": "inactive"}]}]}
